Sampled rows, rich in hits. Any-hit rate of the full collection: about 1.1%.
HTR5A inv ag: HTR5A inverse agonists in luminescence cell assay, primary screen, counter-screen for OPRM1-OPRD1 heterodimer inverse agonist project, full-deck HTS | inhibition, % at 9.3 µM | HTR5A cell line, inverse agonism | 5-hydroxytryptamine receptor 5A (Homo sapiens), P47898 | 340,000 tested, 0.083% active; in the data active = inhibition mostly above about 23%, no sharp cut-off; inactive = mostly below about 18%;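 note: 0% = cells with DMSO and 100% = no-cell wells with DMSO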
Target sequence (P47898 whole entry, looked up): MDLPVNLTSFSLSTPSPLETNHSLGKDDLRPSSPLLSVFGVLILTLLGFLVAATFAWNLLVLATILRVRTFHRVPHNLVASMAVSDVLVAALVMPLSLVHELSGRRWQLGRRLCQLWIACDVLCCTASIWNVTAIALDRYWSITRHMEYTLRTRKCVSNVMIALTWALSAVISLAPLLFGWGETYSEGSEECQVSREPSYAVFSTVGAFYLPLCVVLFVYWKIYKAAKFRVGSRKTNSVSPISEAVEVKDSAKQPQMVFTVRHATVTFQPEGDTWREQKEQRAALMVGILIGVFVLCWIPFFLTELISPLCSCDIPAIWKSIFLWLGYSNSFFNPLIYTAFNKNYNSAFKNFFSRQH
MOR-DOR ag: agonists of OPRM1-OPRD1 heterodimerization, primary screen, cell-based, luminescence | cells | activation, % at 9.3 µM | 340,000 tested, 0.3% active | AID 504326, 2011; in the data active = activation above about 18%;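 note: 0% = vehicle-treated cells and 100% = reference agonist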
HTR5A ag ctr: HTR5A agonists in luminescence cell assay, primary screen, counter-screen for OPRM1-OPRD1 heterodimer agonist project, full-deck HTS. 5-hydroxytryptamine receptor 5A (Homo sapiens), P47898. activation, % at 9.3 µM. cell-based. 340,000 tested, 0.61% active; in the data active = activation mostly above about 9.5%, no sharp cut-off; inactive = mostly below about 7.6%;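 note: 0% = cells with vehicle only and 100% = reference agonist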
OPRM1-OPRD1 inv: inverse agonists of MOR-DOR heterodimerization, primary screen, cell-based, luminescence. inhibition, % at 9.3 µM. AID 504357, 2011. cell-based MOR-DOR heterodimer luminescence, inverse agonism. 340,000 tested, 0.21% active. Mu-type opioid receptor (Homo sapiens) + Delta-type opioid receptor (Homo sapiens), …; in the data active = inhibition above about 22%, passing the limit was not always enough;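 note: 0% = cells with DMSO and 100% = wells without cells with DMSO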
Bfl-1 A1 inh: caspase 3/7 activation in MEF A1-2A-BIM cells, primary screen, A1 inhibitor project, cell-based, luminescence, HTS | Caspase-Glo 3/7 luminescence, 3 h; percent of clofoctol response, vehicle zero | AID 2462, 2010 | 330,000 tested, 0.066% active | caspase activation, % (test concentration not listed);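 active = over half of replicate activation scores above 10%, or exactly half above 10 with the replicate mean above 10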
Active calls of the source: *; ? = inconclusive; . = no result shown.

SMILES | HTR5A inv ag | MOR-DOR ag | HTR5A ag ctr | OPRM1-OPRD1 inv | Bfl-1 A1 inh
CCOc1ccc(Nc2cc(C)nc3nc(C)nn23)cc1 | 0 | -3 | 0 | 17 | 5.2*
COCCCNC(=O)c1ccccc1-c1cc(C)no1 | -5 | -3 | -5 | 15 | 0
CCN(CC)S(=O)(=O)c1cccc(-c2n[nH]c(=S)n2C)c1 | -9 | 1 | 4 | -7 | 0
O=C1Nc2ccccc2Nc2ccccc21 | -3 | -3 | 1 | 16 | 0
O=C1N/C(=C/c2cccn2-c2ccc(F)cc2)C(=O)N1Cc1ccccc1F | 22 | 4 | 12* | -23 | 1
CCC(C)n1c(=O)c(C(=O)Nc2ccccc2S(N)(=O)=O)c(O)c2ccccc21 (centres undefined) | 8 | 4 | 9.0* | -25 | 1
CC(C)c1ccccc1NC(=O)CCc1nc2ccccc2s1 | -2 | -1 | 1 | 8 | 0
CCOc1cc(N2CCOCC2)c(OCC)cc1NC(=O)COc1ncnc2ccccc12 | -8 | -2 | -5 | 7 | -2
CC(C)(C)C(=O)N1CCC[C@H]1C(O)(c1ccccc1)c1ccccc1 | -4 | -2 | -2 | 13 | 0
CCOc1ccccc1N1CCN(C(=O)NC2CCCCC2)CC1 | -14 | -3 | 0 | 19 | -1
CCN(CC(=O)Nc1c(F)cccc1F)C(=O)CC1CCCC1 | -29 | -3 | 11* | 17 | 0
CC(=O)c1ccc(N=C2C(=O)Nc3ccccc32)cc1 | 9 | -11 | -2 | 53* | 0
Cc1c(C(=O)Nc2nc3ccccc3[nH]2)oc2ccc(Br)cc12 | -4 | 2 | -2 | -9 | 0
CCN(CC)CCN(C(=O)/C=C/c1cccs1)c1nc2ccc(C)cc2s1 | -17 | 4 | 13* | -20 | 1
CCN(CC)c1ccc(C(=C2C=CC(=[N+](CC)CC)C=C2)c2ccccc2)cc1 | 8 | 52* | -2 | -229 | .
Cc1c(C(=O)Nc2nc3ccccc3[nH]2)oc2ccccc12 | 6 | 7 | 11* | -51 | 0
CC(C)Cn1c(=O)c(C(=O)Nc2ccccc2S(N)(=O)=O)c(O)c2ccccc21 | -4 | 2 | 9 | -12 | -2
COc1cc(/C(C)=N/NC(=O)c2ccc(CSc3nncn3C)cc2)cc(OC)c1OC | -28 | 2 | 10* | -11 | 0
O=C(COc1cccc(Br)c1)Nc1ccc(Cl)c(S(=O)(=O)N2CCOCC2)c1 | -36 | 1 | 9.3* | -7 | 0
CCCOC(=O)C(=O)NNc1ccccc1 | -6 | 0 | 2 | 0 | 0
CN(C)CCCN(C(=O)c1ccc(S(=O)(=O)N2CCOCC2)cc1)c1nc2ccc(F)cc2s1 | -26 | -2 | 7 | 11 | 0
O=C(CCCCCn1c(=S)[nH]c2ccc(N3CCOCC3)cc2c1=O)NCc1ccc2c(c1)OCO2 | -31 | -2 | 12* | 9 | 1
Cc1ccccc1C(=O)O/N=C(\N)c1ccc([N+](=O)[O-])cc1 | -32 | 8 | 9.3* | -38 | 0
CC(=O)NC12CC3CC(C1)CC(C(=O)N1CCN(S(=O)(=O)c4ccc(Cl)s4)CC1)(C3)C2 | -5 | -1 | 11* | 6 | 2
Cc1nn(CCC(=O)NNC(=S)Nc2ccc([N+](=O)[O-])cc2)c(C)c1[N+](=O)[O-] | 8 | -4 | 0 | 24 | 0
SMILES | HTR5A inv ag | MOR-DOR ag | HTR5A ag ctr | OPRM1-OPRD1 inv | Bfl-1 A1 inh
Cc1ccc(NC(=O)/C=N/OCC(=O)NCc2ccccc2Cl)cc1 | -40 | -2 | 14* | 10 | 0
CCCCNc1c(-c2ccc(OC)c(Sc3ccc(OC)cc3)c2)nc2ccccn12 | -28 | 11 | 11* | -64 | -1
CC/C(=N\O)c1c(O)c2c(n(-c3ccccc3)c1=O)CCCC2 | 9 | -3 | -3 | 17 | 1
COc1cc(C)ccc1OCCOCCOc1cccc2ccc(C)nc12 | -24 | 3 | 8.7* | -16 | 1
O=C(Nc1cccnc1)c1cc(-c2cccc(Br)c2)nc2ccccc12 | -7 | 10 | 13* | -51 | 0
CC(=O)Nc1ccc(/C=C2/Sc3ccccc3C2=O)cc1 | 1 | 3 | 0 | -17 | -2
Cc1ccccc1N1CCN(C2CCCN(C(=O)CCC3(C)CC3)C2)CC1 (centres undefined) | -15 | -4 | 10* | 22 | 0
COc1ccc(NC(=O)CC2C(=O)N(c3ccc(F)cc3)C(=S)N2NC(=O)c2ccc(Cl)cc2)cc1 (centres undefined) | 6 | 0 | 12* | -2 | 0
Oc1ccccc1-c1cc(C(F)(F)C(F)F)[nH]n1 | -18 | 2 | 11* | -13 | 0
O=C(Cn1cnc2c(OCc3ccccc3)ncnc21)N[C@H](CO)Cc1cc2ccccc2[nH]1 | . | . | . | . | 1
C[C@]1(C2CCCC2)Cc2cc(OCC(=O)O)c(Cl)c(Cl)c2C1=O | -1 | 0 | 0 | -2 | -1
CSc1ccc(/C=C2\C(=N)N3N=C(CC(=O)N4CCOCC4)SC3=NC2=O)cc1 | -37 | -2 | 12* | 8 | 0
COC(=O)c1cccc(N2C(=O)C(Cl)=C(N3CCOCC3)C2=O)c1 | -43 | -2 | 6 | 9 | 0
O=C(CCOc1ccccc1)Nc1ccc(S(=O)(=O)Nc2ncccn2)cc1 | 4 | -2 | -1 | 11 | .
CC(C)(C)C1=CC(=O)C(=O)C(C(C)(C)C)=C1 | -12 | 36* | 5 | -184 | 31*
COCCn1c(SCC(=O)NCc2ccc(F)cc2)nc2ccccc21 | -24 | 0 | 13* | 1 | 0
Cc1cccc(C(=O)n2c(=S)nc3ccccn32)c1 | -9 | -1 | 3 | 5 | -7
CC(=O)c1cc(-c2ccccc2)n(CC(=O)N2CCCCC2)c1C | -38 | 0 | 12* | 0 | ?
CCCCCC(=O)N1CCN(CCN=CC2=C(O)CC(c3cccs3)CC2=O)CC1 (centres undefined) | -9 | 0 | 2 | -1 | -1
COc1ccc(C/C(C)=N/NC(=O)C2COc3ccccc3O2)cc1 (centres undefined) | -1 | -2 | 1 | 10 | 0
CCOC(=O)/C(=N/Nc1ccc(Cl)cc1)S(=O)(=O)c1ccc(Cl)cc1 | -25 | 0 | 11 | -2 | 1
CCOC(=O)C1(CC2CCCCO2)CCN(S(=O)(=O)c2ccsc2)CC1 (centres undefined) | 15 | -1 | 2 | 6 | 0
O=C(O)CCCCCCCCCCP(=O)(c1ccccc1)c1ccccc1 | -2 | -3 | 1 | 15 | 0
Cc1cc(CNC(=O)COc2ccc(F)cc2)c2ccccc2n1 | -5 | -1 | 11* | 8 | -1
COc1cc(C(=O)O)cc(Br)c1OC1CCCC1 | -3 | -1 | 11* | 3 | 1

Bioassay records as filed in PubChem.
